# ST2 IL33 inh = IL1RL1 inhibition. Q01638. AlphaLISA ST2-Fc/biotin-IL-33 interaction, 1 h. inhibition, % for hits at 17 µM. actives 2.3% (n = 78,000); in the data active = inhibition above about 30%
# Target sequence (Q01638 whole entry, looked up): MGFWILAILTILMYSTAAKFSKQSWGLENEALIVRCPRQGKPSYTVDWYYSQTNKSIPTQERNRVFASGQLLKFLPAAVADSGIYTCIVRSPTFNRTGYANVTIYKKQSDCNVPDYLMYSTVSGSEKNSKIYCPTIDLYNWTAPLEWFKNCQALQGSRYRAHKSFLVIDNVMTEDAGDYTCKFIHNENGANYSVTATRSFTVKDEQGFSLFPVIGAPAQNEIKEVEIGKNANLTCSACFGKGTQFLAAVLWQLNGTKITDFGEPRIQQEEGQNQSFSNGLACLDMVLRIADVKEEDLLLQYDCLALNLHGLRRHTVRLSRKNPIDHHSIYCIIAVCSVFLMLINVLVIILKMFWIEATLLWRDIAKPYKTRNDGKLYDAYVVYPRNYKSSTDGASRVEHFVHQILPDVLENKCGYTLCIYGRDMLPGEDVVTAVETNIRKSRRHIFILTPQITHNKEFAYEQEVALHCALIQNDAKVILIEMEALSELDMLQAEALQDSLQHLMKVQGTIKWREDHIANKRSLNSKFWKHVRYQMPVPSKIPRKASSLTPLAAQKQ
# Numbers without * were called inactive; i = inactive; ! = not confirmed by another sample. Shown is part of a subset that was picked to be rich in hits.
SMILES,ST2 IL33 inh
COc1ccc(NC(=O)/C=N\OC(=O)Nc2ccc(C)cc2)cc1,i
CN1C[C@@H](NC(=O)c2ccc(F)cc2)C[C@H]1c1nc(-c2ccccc2)no1,i
CN(Cc1cc2n(n1)CCNC2)Cc1nc2ccccc2c(=O)[nH]1,i
O=C(O)c1ccc(Nc2nc(-c3ccncc3)cs2)cc1,i
Cc1nnnn1CCCN1CCCC2(CC1)CN(C)C(=O)O2 (stereo unspecified),i
Cc1ccc([N+](=O)[O-])cc1S(=O)(=O)Nc1ccc(Cc2ccncc2)cc1,i
CCCCOc1ccc(-c2nnc3n2N=C(c2cccs2)CS3)cc1,i
C=CCN1C(=Nc2cccnc2)SCC1(O)c1ccc(OC)cc1 (stereo unspecified),61.0%*
O=C(NCCC1COc2ccccc2O1)c1ccc(-c2cccc(F)c2)nc1 (stereo unspecified),i
CN(C)c1ccc(C(=O)Nc2nc3ccc(S(C)(=O)=O)cc3s2)cc1,i
CCCn1cnc2c1CN(CCCc1ccccc1)[C@H](C(=O)OC)C2,i
CC1=NN(c2cccc(Cl)c2)C(=O)/C1=C\c1ccco1,44.0%*
COc1cc(C(=O)NCc2n[nH]c(=S)n2-c2cccc(C)c2)cc(OC)c1OC,i
CC(=O)Nc1cccc(C(=O)O)c1,i
Cc1ccn2c(=O)cc(COc3cccc(NC(=O)CCc4ccccc4)c3)nc2c1,i
CCCOc1ccc(C(=O)Nc2ccc(NC(=O)c3ccco3)cc2)cc1,i
O=C(CN1C(=O)/C(=C\c2cccc(Cl)c2)Sc2ccccc21)NCCN1CCCCCC1,43.0%*
O=C(CC1Sc2ccc(C(F)(F)F)cc2NC1=O)Nc1ccc(N2CCCCC2)cc1 (stereo unspecified),i
Cc1c(N=Cc2ccccn2)c(=O)n(-c2ccccc2)n1C,i
COc1cc2c(cc1OC)C(c1ccccc1[N+](=O)[O-])NCC2 (stereo unspecified),i
COc1ccc(/C=c2/sc3nc(-c4ccc(Cl)cc4)nn3c2=O)c(OC)c1,i
COc1ccc(N(C)C)cc1,32.0%*
Cc1nnc(SCCn2c(N3CCCC3)nc3c2c(=O)n(C)c(=O)n3C)s1,i
O=C(Nc1cccc(F)c1)N1CCN(c2ccc(F)cc2)CC1,i
CC(=O)N1c2ccccc2C(=O)OC1c1cccnc1 (stereo unspecified),i
SMILES,ST2 IL33 inh
COc1ccc(Cl)cc1NC(=O)CCCn1nc(C)c([N+](=O)[O-])c1C,i
O=C(COc1ccccc1)Nc1nc(-c2ccccc2)cs1,i
CCCCc1nc2cc(C(=O)N3CCCCC3C(=O)OC)ccc2o1 (stereo unspecified),i
COc1ccc(N2C(=O)CC(Sc3ccccc3C(=O)O)C2=O)cc1 (stereo unspecified),i
CC1CCCCN1C(=O)C1c2ccccc2C(=O)N(C)C1c1cccs1 (stereo unspecified),i
N#Cc1nc(COc2ccccc2Cl)oc1NCCCn1ccnc1,45.0%*
Nc1nonc1-c1noc(COc2ccc(Cl)cc2)n1,i
OCCn1c(-c2ccc(Cl)cc2)csc1=Nc1ccccc1,61.0%*
Cc1nc2ccccc2c(=O)n1CCCO,i
CCn1nc(C(=O)O)c2c1CCN(C(=O)C(c1cccnc1)N1CCCC1)C2 (stereo unspecified),i
COc1ccc(NC(=O)c2cnc3scc(C)n3c2=O)cc1OC,i
Oc1c(C=Nc2cccc(F)c2)[nH]c2ccc(Br)c(Cl)c12,32.0%*
CC1CCN([C@@H]2[C@H](O)[C@H](CO)O[C@@H]2CNC(=O)c2cccs2)CC1,i
CCn1cc(C2=NC(c3ccccc3)CO2)c2ccccc21 (stereo unspecified),i
Cc1cc(N2C(=O)c3ccc([N+](=O)[O-])cc3C2=O)no1,i
CC(Nc1ncnc2ccccc12)c1ccccc1 (stereo unspecified),i
O=C(NC1C[C@@H]1c1ccccc1)[C@@H]1CC1c1ccccc1 (stereo partly specified),i
CCc1nc(C)c(C(=O)NCc2cc(-c3cccnc3)no2)s1,i
Cc1[nH][nH]c(=O)c1CC(=O)N(C)CC1COc2ccccc2O1 (stereo unspecified),i
Cn1c(=O)c2nc3ccc(N)cc3nc2n(C)c1=O,i
c1coc(C2Nc3ccccc3-c3nc4ccccc4n32)c1 (stereo unspecified),i
CC(C(=O)NC1CCCC1)N(c1ccccc1)S(C)(=O)=O (stereo unspecified),i
Cc1cc2nc(Cc3cccc(F)c3)c(=O)n(C)c2cc1C,i
CCOC(=O)c1c(NC(=O)c2ccc(Cl)s2)sc2c1CCN(C)C2,i
COc1cccc(/C=C2/SC(=Nc3ccccc3Cl)NC2=O)c1OC,31.0%*
SMILES,ST2 IL33 inh
Cn1c(=O)c2c(nc(Br)n2CC(=O)c2ccccc2)n(C)c1=O,i
O=C1OC(c2cccc(F)c2)=N/C1=C/c1ccc(-c2ccccc2[N+](=O)[O-])o1,i
Cc1ccc(C2OC(=O)c3ccccc32)cc1F (stereo unspecified),i
Cc1cc(N2CCN(C)CC2)nc2ccc(NC(=O)c3ccccc3Cl)cc12,i
COc1ccc(Nc2nc(-c3nnc(-c4ccc(C)cc4)o3)nc3ccccc23)cc1,i
CC(CCO)Nc1nc2c(c(=O)n(C)c(=O)n2C)n1Cc1ccccc1F (stereo unspecified),i
Cc1ccc(/C=C2/SC(=Nc3ccccc3)NC2=O)c(C)c1,35.0%*
CCSCCOC(=O)C1=C(C)NC2=C(C(=O)CCC2)C1c1cccc(Br)c1 (stereo unspecified),i
COc1c(Sc2ccc([N+](=O)[O-])cc2)c(C)nn1-c1ccccc1,30.0%*
O=c1[nH]c(=O)c2nc3c(ccc4nsnc43)nc2[nH]1,i
O=C(O)CCN(CCC(=O)O)c1nnc(-c2ccccc2)o1,i
N=C1S/C(=C/c2ccc(-c3ccccc3C(=O)O)o2)C(=O)N1c1nccs1,i
O=C(Nc1ccc(Oc2ccccc2)cc1)C1CC(=O)N(c2ccccc2Cl)C1 (stereo unspecified),i
COc1cc(Br)c(/C=C2\C(=O)N(c3cccc(Cl)c3)N=C2C)cc1OC,i
CNC(=O)[C@@H]1C[C@@H](N)CN1Cc1cc2ccc(C)cc2nc1N1CCOCC1,i
O=C(c1ccc(CS(=O)(=O)c2ccccc2)o1)N1CCN(c2cccc(Cl)c2)CC1,i
O=S(=O)(c1ccc(-c2csc(=Nc3ccccc3)n2CCCO)cc1)N1CCOCC1,39.0%*
O=C(Nc1ccc(S(=O)(=O)Nc2ccc(Br)cc2)cc1)c1ccc([N+](=O)[O-])cc1,i
COc1ccc(-n2nc(C(=O)N3CCCCCC3)c3c4ccccc4n(C)c3c2=O)cc1Cl,i
COc1cc(CN2CCN(c3ncccn3)CC2)c([N+](=O)[O-])cc1OC,i
C=CCNc1nc(-c2ccc([N+](=O)[O-])cc2)nc2ccccc12,i
COc1ccc(C2CC(C3C(=O)c4ccccc4C3=O)=NN2)cc1 (stereo unspecified),36.0%*
Cc1ccc(CNC(=O)C2C3C=CC4(CN(Cc5cccs5)C(=O)C24)O3)cc1 (stereo unspecified),i

# High-throughput results deposited in PubChem BioAssay by Paczesny and Yang Labs, IUPUI and University of Michigan.
